High-throughput results deposited in PubChem BioAssay by several laboratories.
Rows were chosen to be rich in hits. Some 3.9% of all compounds tested hit in one or more screens of this group.
HIF act – HIF pathway transcriptional activation. U2OS HRE-luciferase reporter, luminescence; normalized: DMSO 0%, desferrioxamine 100%. activation, % at 7.5 µM (by protocol). 0.32% of 300,000 active. AID 1910;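 active = mean activation of at least 10% of the iron chelator positive control signal, with at least half of replicates also reaching 10%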
PLC-beta3 inh – inhibitors of human phospholipase C beta3 | inhibition, % at 12.2 µM | AID 720704 | Purified PLC-beta3, fluorogenic substrate, fluorescence | 0.18% of 370,000 active
PLCg1 inh – PLC-gamma1 (human) inhibition, primary screen | P19174 | purified PLC-gamma1, fluorogenic substrate, fluorescence | inhibition, % at 12.2 µM | 0.84% of 370,000 active; in the data active = inhibition above about 9.5%
HGIII-sPLA2 inh – Blocks human group III sPLA2 activity. inhibition, % at 12.2 µM. QFRET BODIPY PC-A2 liposome hydrolysis, fluorescence. AID 743126. Q9NZ20. 0.56% of 370,000 active;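 active = inhibition above mean plus 3 SD of compounds lying within the high and low control bounds, cut at about 19% in these data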
CR mimetic SO – yeast age-related superoxide inhibition as caloric restriction mimetic; S. cerevisiae aged cells, superoxide DHE fluorescence; hits give low values; superoxide response (% of plate mean), % at 10 µM; 0.18% of 330,000 active;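 active = superoxide response under a set limit, about three screen SD below normal, cut at about 65% in these data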;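 note: yeast aged for seven days with compound at 30 °C before DHE staining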
AHR act – activates the human aryl hydrocarbon receptor | P35869 | AHR-responsive luciferase reporter cells, luminescence | activation, % at 5 µM | 2.5% of 320,000 active | AID 2796; in the data active = activation above about 47%
PLCg1 ctr – inhibits human PLC-gamma1 in PLC-beta3 counter-screen. shares compounds with PLCg1 inh. purified PLC-gamma1, fluorogenic substrate, fluorescence. inhibition, % at 12.3 µM. 3.1% of 3,300 active. AID 743258; in the data active = inhibition above about 9.5%
PLCb3 confirm – confirmation of human PLC-beta3 inhibitors. shares compounds with PLCg1 inh. purified PLC-beta3, fluorogenic substrate fluorescence. inhibition, % at 12.3 µM. 1% of 3,300 active
A number is an active result; . = inactive; / = no result shown. Cut-off read from the data, not from the text of the source, unless noted: active = inhibition above about 11%; inactive = the rest.

SMILES	HIF act	PLC-beta3 inh	PLCg1 inh	HGIII-sPLA2 inh	CR mimetic SO	AHR act	PLCg1 ctr	PLCb3 confirm
CCn1cc(SCC(=O)Nc2cc(C)on2)c2ccccc21	.	.	.	.	.	.	/	/
CSc1cccc(NC(=S)N(CCCN2CCCC2)Cc2cccs2)c1	.	.	13	.	.	.	.	.
CCc1nnc(NS(=O)(=O)c2ccc(NCc3ccccc3O)cc2)s1	.	.	.	.	.	.	/	/
CC(=O)c1ccc(N(C(=O)c2csnn2)C(C(=O)NC2CCCC2)c2ccccc2)cc1 (stereo not given)	.	.	11	.	.	.	.	.
CCOc1ccc(NC(=O)C2CCN(S(=O)(=O)c3cccnc3)CC2)cc1	.	.	12	.	.	.	.	.
CCN(CC(=O)NCc1ccc(Cl)cc1)C(=O)C1CCN(S(=O)(=O)c2ccc(OC)c(OC)c2)CC1	.	.	.	.	.	.	/	/
O=C(NNC(=O)c1ccc(F)cc1)c1ccncc1	.	.	11	.	.	.	.	.
CCC(=O)N1Cc2cc(C(=O)Nc3nccs3)nc(-c3cccc(-c4ccccc4OC)c3)c2[C@@H]1CCO	/	.	.	.	/	/	/	/
Cc1ccccc1-n1c(SC(C)C(N)=O)nnc1-c1cccnc1 (stereo not given)	.	.	11.4	.	.	.	.	.
CNC(=O)CSc1nc2c([nH]c3ccccc32)c(=O)n1CCOC	.	.	.	.	.	.	/	/
CCOC(=O)/C(=N/Nc1ccc(C)cc1)S(=O)(=O)c1ccc(Cl)cc1	.	.	.	.	.	.	/	/
CCN(CC)S(=O)(=O)c1ccc(F)cc1	.	.	10.9	.	.	.	.	.
CCOc1cc(/C=C2/C(=O)N(c3ccccc3)N=C2C)ccc1OC(=O)c1ccco1	.	.	10	.	.	.	.	.
CCOc1ccc(/C=C2\NCCc3cc(OCC)c(OCC)cc32)cc1OCC	/	.	.	.	/	/	/	/
COc1ccc(CCNC(=O)CN2C(=O)COc3ccc(S(=O)(=O)N4CCOCC4)cc32)cc1OC	.	.	11	.	.	.	.	.
O=C(NCc1ccc2c(c1)OCO2)Nc1ccc([N+](=O)[O-])cc1	.	.	11	.	.	/	.	.
CC(C)C[C@H](NC(=O)c1ccc(OC2CCN(C(=O)C3CC3)CC2)cc1)C(N)=O	.	.	9.7	.	.	.	.	.
Cc1ccc(NC(=O)n2ncc3c(C)cccc32)c(C)c1	.	.	11	.	.	.	.	.
COc1ccc(S(=O)(=O)Nc2ccc3c(c2)C(=O)N([C@H](C)CO)C[C@H](C)[C@@H](CN(C)C(=O)Nc2ccc(C(F)(F)F)cc2)O3)cc1	/	.	.	.	.	.	/	/
CC(=O)Nc1cc2c(c(Cl)c1Cl)-c1ccccc1C2=O	/	.	.	.	/	/	/	/
CCN(CC)C(=O)[C@H]1C[C@H](CC(=O)NCCN2CCOCC2)C(=O)N2CCc3c([nH]c4cc(-c5ccco5)ccc34)[C@]12C	/	.	.	.	.	/	/	/
CC(C)C[C@@H](CN1CCC[C@H]1CN1C(=O)C(=O)NC[C@@H]1Cc1ccc(O)cc1)N1C[C@H](Cc2ccccc2)N(CC2CCCCC2)C(=O)C1=O	/	.	10.0	.	/	/	.	.
COc1ccccc1NC(=O)c1ccccc1S(=O)(=O)c1ccc([N+](=O)[O-])cc1	.	.	9.8	.	.	.	.	.
Cc1ccc2ncnc(NCCCN3CCOCC3)c2c1	.	.	.	.	.	.	/	/
CCOC(=O)[C@@]12CCCC=C1N(CCc1ccc(Cl)cc1)C(=O)[C@H]2CC(=O)NCC12CC3CC(CC(C3)C1)C2	/	.	.	.	/	/	/	/
SMILES	HIF act	PLC-beta3 inh	PLCg1 inh	HGIII-sPLA2 inh	CR mimetic SO	AHR act	PLCg1 ctr	PLCb3 confirm
CCOC(=O)c1c(NC(=O)c2cc(-c3ccc(O)cc3)on2)sc(C(C)=O)c1C	.	.	.	.	.	.	/	/
COc1ccccc1CCn1cnc(-c2ccccc2F)c1CC(C)C	/	.	11.2	.	/	/	.	.
COc1ccccc1/C=C/C(=O)Nc1cccc(S(=O)(=O)N2CCOCC2)c1	/	.	.	.	.	.	/	/
COC(=O)C1=C(C)N(Cc2cccc(C(F)(F)F)c2)C(=NCc2ccccc2C(F)(F)F)NC1c1ccc(Cl)cc1 (stereo not given)	/	14	.	.	/	/	.	.
CCC(=O)c1ccc(OCc2ccccc2)c(OC)c1	.	.	.	.	.	.	/	/
CN(C)S(=O)(=O)c1cccc(NC(=O)c2cc(=O)[nH]c3ccccc23)c1	.	.	.	.	.	.	/	/
O=C(O)c1ccc(OCc2occc2C(=O)O)cc1	.	.	12.8	.	.	.	.	.
Nc1ccc(C(=O)OCC(=O)N2c3ccccc3Sc3ccccc32)cc1[N+](=O)[O-]	/	.	.	.	.	.	/	/
COc1cccc(N(C)C(=O)[C@@H](C2CC2)[C@@H](O)c2ccc(Cl)cc2)c1	/	.	.	.	/	/	/	/
COc1cc(/C=C/C(=O)OCC(=O)N2CCCCCC2)cc(OC)c1OC	/	.	.	.	/	/	/	/
CCN1CCN(CCc2nc3cc([N+](=O)[O-])ccc3n2C)CC1	.	.	12	.	.	.	.	.
CCOC(=O)[C@H]1[C@H]2COc3ccccc3[C@@H]2N2C(=O)c3cc(F)c(F)cc3NC(=O)[C@@]12C	/	.	.	.	/	.	/	/
CCOC(=O)c1c(C)nc2c(c1-c1cc(OC)c(OC)c(OC)c1)C(=O)c1ccccc1-2	.	.	12	.	.	.	.	.
O=C(O)c1ccc([N+](=O)[O-])cc1	/	.	13	.	/	/	.	.
CC[C@H]1C=C[C@@H](C(=O)NS(=O)(=O)c2ccc(C)cc2)N(C(C)=O)C1	/	.	40.6	.	/	/	38.3	.
CC1CN(CC(O)COc2ccc(C#N)cc2)CCN1CC(O)COc1ccc(C#N)cc1 (stereo not given)	.	.	.	.	.	.	/	/
CC1(NC(=O)Cc2c(F)cccc2Cl)CCS(=O)(=O)C1 (stereo not given)	/	.	13	.	.	.	.	.
CCOc1ccc(-c2cc(C(=O)NC3CCCCC3)[nH]n2)c(C)c1	/	12	.	.	/	/	.	.
CCC1CCCCN1C(=O)CSc1nc2ncccc2[nH]1 (stereo not given)	.	.	11	.	.	.	.	.
Cc1cc(=O)oc2cc(OCCCC[n+]3ccccc3)ccc12	.	.	.	.	.	.	/	/
S=C(Nc1ccc(Cl)c(Cl)c1)Nc1nnc(-c2ccncc2)s1	/	.	.	.	/	/	/	/
COc1cc(OC)nc(Nc2nc(C(N)CCc3ccccc3)cs2)n1 (stereo not given)	/	.	11	.	/	/	.	.
Cc1onc(-c2ccc(Cl)cc2)c1-c1ccn(S(=O)(=O)c2cccc(Cl)c2)n1	/	.	9.8	.	/	/	.	.
